# UDG counterscr = counter-screen for AID inhibitors: uracil-DNA glycosylase inhibition. AID 1347430. FRET deamination/UDG coupled assay, UDG read, 4 h. Potency, µM (series often up to 115 µM), usual class: inhibitors. hit rate 0.14% among 91,000; further: nearly all actives have a fitted effect of over 65% in size
# AID inh = blocks human AID cytidine deaminase activity; AID deamination FRET fluorescence, UDG-coupled, 4 h; hit rate 0.32% among 91,000; Potency, µM (highest dose often 115 µM), hits mostly inhibitors; AID 1347428; further: nearly all actives have a fitted effect of over 25% in size
# Target sequence (Q9GZX7 whole entry, looked up): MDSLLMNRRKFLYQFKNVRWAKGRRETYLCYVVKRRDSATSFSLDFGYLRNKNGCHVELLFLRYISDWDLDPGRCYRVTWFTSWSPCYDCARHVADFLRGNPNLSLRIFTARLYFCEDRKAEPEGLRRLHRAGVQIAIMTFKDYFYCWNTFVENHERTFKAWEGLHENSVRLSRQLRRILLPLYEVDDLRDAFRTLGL
# A number is an active result; i = inactive; ? = inconclusive; ! = not active in a repeat. Hits are enriched below; roughly 0.4% of the tested compounds scored in any of these assays. The call rests on the fitted dose curve; in most records, active means well fitted curve in the direction sought with a large enough effect; inconclusive means small, poorly fitted or top-dose-only effect, or another doubt; inactive means no such curve, though single readings can be large; an effect the other way counts as inactive or inconclusive.
SMILES,UDG counterscr,AID inh
CCc1ccc(OCc2nnc(SCc3ccc(C(C)(C)C)cc3)n2CC(C)C)cc1,i,i
O=C(CCCCC(=O)NNC(=S)NC1CC1)NNC(=S)NC1CC1,i,i
CCCCc1noc(CN2CCC(c3nc4cc(Cl)ccc4o3)CC2)n1,i,i
O=C(CC(c1ccccc1)S(=O)(=O)c1ccccc1)c1ccc(F)cc1 (stereo unspecified),i,i
COc1ccc2c(c1)Cc1sc(NC(=O)c3cccc(Br)c3)nc1-2,i,50µM
COc1ccc(C2CC(=O)Nc3nc(N)sc32)cc1OCc1ccccc1Cl (stereo unspecified),i,40µM
CCOc1ccc(NC(=O)CC2Nc3cccc4cccc(c34)NC2=O)cc1 (stereo unspecified),?,50µM
Cc1ccc2cccc(NC(=O)c3ccc(C)c(C)c3)c2n1,?,i
Cc1ccc(-c2cn3c4ccccc4nc3n2CCCN2CCCC2)cc1,i,i
CCOc1ccc(-c2nc(CSCC(=O)N3CCN(c4cccc(C(F)(F)F)c4)CC3)c(C)o2)cc1,i,32µM
CC(C)CC(C)N(C)CC(=O)NC(C)(C#N)C1CC1 (stereo unspecified),i,i
Cc1cccc(CN2CCN(c3nc4c(c(=O)[nH]c(=O)n4C)n3CCc3ccccc3)CC2)c1,i,i
Cc1nn(-c2nc3c(c(=O)n(CC(N)=O)c(=O)n3C)n2Cc2ccccc2)c(C)c1C,i,i
COc1ccc(-c2csc(N3N=C(C)CC3c3cc(OC)c(OC)c(OC)c3)n2)cc1 (stereo unspecified),89µM,?
COC(=O)c1ccc(F)c(NC(=O)CCc2c(C)nc(C)[nH]c2=O)c1,i,i
CCOC(=O)C(C)Oc1cc2oc(=O)cc(C)c2cc1Cl (stereo unspecified),i,i
COC(=O)C(Cc1ccc(O)cc1)NC(=O)c1nn(C)c(=O)c2ccccc12 (stereo unspecified),i,i
COC(=O)CSc1nc2c(c(-c3cccs3)c1C#N)CCCC2,i,i
O=C(CSc1nc2ccccc2o1)Nc1ccc(O)cc1,i,i
COc1ccc(C2=NC(c3ccccc3)=Nc3ccc(C)cc3N2)cc1,79µM,i
O=C(CCCCN1CCC(c2ccccc2)C1)c1ccccc1 (stereo unspecified),i,i
Cc1ccccc1-c1noc(CSc2nnc(Cc3ccccc3)n2-c2ccc(F)cc2)n1,?,20µM
CCOC(=O)c1c(C)oc2nc(C)nc(NCc3ccc(Cl)cc3)c12,i,i
N#C/C(=C\c1ccc(-c2ccc(C(=O)O)cc2)o1)c1nc2ccccc2[nH]1,i,i
CCC1(C)Cc2c(sc3nc(SC)nc(N4CCCCC4)c23)CO1 (stereo unspecified),i,i
SMILES,UDG counterscr,AID inh
CCOc1ccc(CNC(=O)c2sc3ncnc(N(C)C4CCCCC4)c3c2C)cc1,i,?
CNc1oc(-c2ccccc2F)nc1S(=O)(=O)c1ccc2c(c1)OCCO2,79.4µM,i
CNc1oc(-c2ccc(Cl)cc2)nc1S(=O)(=O)c1ccc2c(c1)OCCO2,i,i
Cc1ccc2nc(CN3CCN(S(=O)(=O)c4ccccc4)CC3)oc2c1,i,i
CCOC(=O)c1ccoc1CN(CC)CC,i,i
CCn1ncc2c(C(=O)Nc3ccc(OC(F)F)cc3)cc(-c3cccs3)nc21,i,i
CC(=O)c1ccc(NC(=O)CC2Nc3cccc4cccc(c34)NC2=O)cc1 (stereo unspecified),?,79µM
NNc1ccc(S(=O)(=O)c2ccc(NN)cc2)cc1,i,i
CC(C)(C)NC(=O)CSc1cc(C(=O)NC2CC2)c2ccccc2n1,i,i
COc1cc(NC(=O)c2cn(C3CCCC3)c(=O)c3c2c2ccccc2n3C)cc(OC)c1OC,i,i
CCC(C(=O)Nc1cc(OC)ccc1OC)n1nc(-c2ccccc2)c2c(c1=O)CCCC2 (stereo unspecified),i,28.2µM
Cc1nnc(NC(=O)C(Oc2ccccc2)c2ccccc2)s1 (stereo unspecified),i,i
CNS(=O)(=O)c1ccc(C)c(C(=O)Nc2ccc(N3CCCCC3)c3ccncc23)c1,i,i
CCOCCCNCc1cccc(C)c1,i,i
COc1ccc(N(C)C(=O)c2cc3c(s2)-c2ccccc2OC3)cc1,i,44.7µM
CCc1ccccc1N1CC(c2nc3ccccc3n2CCC2CCCCC2)CC1=O (stereo unspecified),79µM,?
COc1ccc(OC)c(C2C(C(=O)Nc3ccccc3OC)=C(C)Nc3c(C(=O)Nc4ccc(F)cc4)cnn32)c1 (stereo unspecified),i,18µM
COc1cc(OC)c(N(C)C(=O)c2cc3c(s2)-c2ccccc2OC3)cc1Cl,i,i
COc1ccc2[nH]c(C)c(C(=O)CN3CCC(C)CC3)c2c1,i,i
c1ccc(-c2ccc(Oc3nc(-c4ccccc4)cs3)cc2)cc1,i,i
S=C(NCc1ccc(Cl)cc1)C1CCCCC1,i,i
CC(/C=N/NC(=O)C1CC1c1ccc(C(C)(C)C)cc1)c1ccccc1 (stereo unspecified),i,i
CCCOc1cc(C)c(S(=O)(=O)Nc2cccnc2)cc1C,i,i
COc1ccc(-c2noc(CSc3nnc(-c4ccncc4)n3-c3cccc(C)c3)n2)cc1OC,79µM,?
O=C(NCCCCCO)C1CCN(c2nc(Cl)nc3nc[nH]c23)CC1,89µM,i
SMILES,UDG counterscr,AID inh
Cc1cc(C)c(S(=O)(=O)N2CCN(Cc3nc4ccc(C)cc4o3)CC2)c(C)c1,89µM,?
CC1(C)CCC2=C(O1)c1ccccc1C(=O)C2=O,i,7.9µM
Cc1ccc(NC(=O)/C(C#N)=C/c2ccc(-c3ccc(Cl)c(C(=O)O)c3)o2)cc1C,?,79µM
CC(NC(=O)C(C)(C)C)c1ccc2c(c1)CCCC2 (stereo unspecified),i,i
COc1ccc(C2=NC(c3ccncc3)=Nc3ccc(OC)cc3N2)cc1,i,i
CCOc1ccc(C(=O)c2oc3ccccc3c2NC(=O)c2nc(S(C)(=O)=O)ncc2Cl)cc1,i,i
O=C(Nc1cccc(F)c1)C1=Cc2sc3c(c2CS1)CCCC3,i,i
N#CC(C(=O)/C=C/c1ccccc1)C(=O)NC1CCCCC1 (stereo unspecified),i,i
O=C(CSc1cccc[n+]1[O-])Nc1cccc2ccccc12,i,i
N#Cc1ccccc1OCc1csc(-c2ccccc2)n1,89µM,?
CN1CCN(c2nc3c(S(=O)(=O)c4ccc(Cl)cc4)nnn3c3ccsc23)CC1,i,?
Cc1ccc(C(=O)CC(C(=O)O)c2c[nH]c3ccccc23)cc1 (stereo unspecified),i,i
O=C1c2ccccc2-c2ccccc21,i,i
Cc1ccccc1-c1noc(CSc2nnc(-c3ccncc3)n2-c2ccc(F)cc2)n1,?,i
COc1ccc(-c2ccc(=O)n(CC(=O)NCc3cccnc3)n2)c(F)c1,i,i
COc1cc(C2CC(=O)Nc3ccsc32)ccc1OCC(N)=O (stereo unspecified),i,i
Cc1ccc(C(C)C)c(OCC(=O)N2CCC(c3nc4ccccc4o3)CC2)c1,i,40µM
O=C(NCc1ccccn1)C1CC2CCC1C2 (stereo unspecified),i,i
